Screens as filed in PubChem.
KB-3-1 tox = KB-3-1 parental cell cytotoxicity; KB-3-1 viability, CellTiter-Glo ATP luminescence, 72 h; Potency, µM (series often up to 46.1 µM), most hits filed as cytotoxic; 400,000 compounds, 1.4% hits; AID 1347075; also: nearly all actives have a fitted effect of over 60% in size
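Screening of KB-3-1 cells (DMEM, 10% FBS, phenol-red free) ran from lowest to highest compound concentration; after 72 h at 37 °C viability was read luminescently and curves fitted.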
MCF10A rereplic = DNA re-replication induction in MCF 10a cells; 350,000 compounds, 2.9% hits; MCF 10A DNA re-replication, Hoechst nuclear intensity, 48 h; Potency, µM (highest dose often 46.1 µM), actives largely listed as activators; also: nearly all actives have a fitted effect of over 50% in size
HT1080NT lethal = kills 2HG-producing HT-1080-NT fibrosarcoma cells | HT-1080-NT fibrosarcoma viability, CellTiter-Glo ATP luminescence, 48 h | Potency, µM (doses to about 46.1 µM), actives largely listed as cytotoxic | 360,000 compounds, 1.6% hits | AID 686970;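 also: NT is the 2HG producing partner of a matched IDH1 knockdown line; nearly all actives have a fitted effect of over 55% in size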
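Viability by CellTiter-Glo luminescence after 48 h compound exposure at 37C of HT-1080-NT cells (750/well, RPMI, 5% FBS). % activity scaled between DMSO wells and medium-only wells, then curve-fitted and categorized by curve class.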
HT1080 IDH1KD tx = kills HT-1080 cells with IDH1 knockdown; HT-1080 IDH1 knockdown viability, ATP luminescence, 48 h; Potency, µM (titrated, usually from 46.1 µM), usual class: cytotoxic; 360,000 compounds, 2% hits
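% activity derives from luminescence (CellTiter-Glo), normalised to DMSO and no-cell wells. HT-1080-IDH1KD cells, 750/well, had 48 h compound exposure at 37 °C.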
SW480 rerep = DNA re-replication induction in SW480 cells | SW480 DNA re-replication, Hoechst DNA content imaging, 48 h | Potency, µM (highest dose often 46.1 µM), actives largely listed as activators | 340,000 compounds, 1.8% hits | AID 624297; also: nearly all actives have a fitted effect of over 55% in size
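Image-based DNA-content assay: after two days of treatment, nuclei were labelled with the DNA dye Hoechst and imaged, and hits were compounds raising the count of nuclei showing high fluorescence intensity.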
KB-V1 MDR tox = kills drug-selected multidrug resistant KB-V1 cells. Potency, µM (titrated, usually from 46.1 µM), actives largely listed as cytotoxic. KB-V1 MDR cells viability, CellTiter-Glo, 72 h. 400,000 compounds, 3.4% hits; also: nearly all actives have a fitted effect of over 60% in size
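In this primary screen, KB-V1 cells overexpressing P-gp are incubated with library compounds (lowest to highest concentration) for 72 h at 37 degrees C before a luminescent ATP viability read.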
Numbers stand for hits; n = inactive; u = inconclusive; x = not tested or not shown; [ ] = another dose, or the depositor's remark. An excerpt weighted towards active compounds, which were near 7.9% of everything screened. Calls follow the shape of the dose curve; as a rule, active = well fitted curve in the direction sought with a large enough effect; inconclusive = small, poorly fitted or top-dose-only effect, or another doubt; inactive = no such curve, though single readings can be large; an effect the other way counts as inactive or inconclusive.

SMILES | KB-3-1 tox | MCF10A rereplic | HT1080NT lethal | HT1080 IDH1KD tx | SW480 rerep | KB-V1 MDR tox
Cc1ccc(CCNC(=O)c2ccc(NC(=O)N3CCSc4ccccc43)cc2)cc1 | n | x | x | x | x | n
C/C(=N\NC(=O)c1ccc(OC2OCCOC2Oc2ccc(C(=O)N/N=C(\C)c3ccncc3)cc2)cc1)c1ccncc1 (stereo unspecified) | u | n | u | u | n | n
CCOc1ccc(S(=O)(=O)Nc2cc(OC)ccc2OC)cc1 | 0.1µM | u | 0.18µM | u | 0.41µM | 0.41µM
N#Cc1ccccc1OCCCNC1CCCC1 | n | n | n | n | n | n
O=c1c2cccnc2[nH]c(=S)n1CCCN1CCN(c2ccc(F)cc2)CC1 | u | n | n | n | n | n
NC(=O)c1ccsc1NC(=O)c1ccc(S(=O)(=O)N2CCCc3ccccc32)cc1 | 23µM | u | n | n | u | u
Cc1ccccc1Cn1c(CN2CCC(C(=O)NCc3cccnc3)CC2)cc2ccccc21 | n | x | x | x | x | n
Nc1c(Cl)cc(/C=C2\C=Cc3ccccc32)cc1Cl | n | x | x | x | x | n
CCOC(=O)[C@H]1[C@H]2COc3ccc(OC)cc3[C@@H]2N2C(=O)c3cc(F)c(F)cc3NC(=O)[C@@]12C | n | n | n | n | n | n
c1ccc(C[C@H]2COc3c4ccccc4nn32)cc1 | n | x | n | n | x | u
Cc1ccc(NC(=O)Cn2c(=O)c(C(F)(F)F)nc3ccccc32)c(C)c1 | n | x | x | x | x | n
COc1cccc(C(=O)SC2=NCCS2)c1 | n | 15µM | n | u | n | n
COc1ccc(C(c2sc3ncnn3c2O)N2CCN(c3ccccc3F)CC2)cc1OC (stereo unspecified) | 2.9µM | n | n | n | n | 1.6µM
COc1ccc(NC(=O)c2ccc3[nH]c(C)c(C)c3c2)c(OC)c1 | n | n | n | n | n | n
Cc1nn(-c2ccc(F)cc2)c(Cl)c1/C=C1\C(=O)Nc2ccccc21 | u | 8.2µM | u | 5.2µM | u | 13µM
CCc1ccc(Nc2ccc(S(=O)(=O)N3CCOCC3)cc2[N+](=O)[O-])cc1 | n | n | n | n | n | 23.1µM
O=[N+]([O-])c1cc(/C=N/Nc2nc3ccccc3[nH]2)c(O)cc1O | n | 3.26µM | u | 7.31µM | u | n
COc1ccc(CN(C)C(=O)Cn2ccc(N)nc2=O)cc1OC | n | n | n | n | n | n
CC(C)CC(=O)Nc1ccc(C(=O)NNC(=S)NC(=O)C2CCCCC2)cc1 | n | n | 7.9µM | u | n | 10µM
CCn1c(=O)c(C(=O)NCc2ccccc2)c(O)c2ccccc21 | n | u | n | n | n | n
O=C(Nc1ccc(C(=O)N2CCCC2)cc1)c1ccccc1F | u | n | u | u | n | n
COc1ccc(N=C2SC(CC(=O)Nc3ccccc3)C(=O)N2Cc2ccccn2)cc1 (stereo unspecified) | n | n | n | n | u | u
CN(C)CCNc1ccc(CO)c2oc3ccc(O)cc3c(=O)c12 | 16µM | n | u | 21µM | u | n
COc1ccccc1NC(=O)CSc1nnc(C)s1 | n | n | n | n | n | n
CC(=O)Nc1cc(-c2ccc(N)nc2)cn2c(-c3cccc(C(F)(F)F)c3)cnc12 | n | x | u | u | x | n
SMILES | KB-3-1 tox | MCF10A rereplic | HT1080NT lethal | HT1080 IDH1KD tx | SW480 rerep | KB-V1 MDR tox
CCCSC1=NC2(CCN(C(=O)NC3CCCCC3)CC2)N=C1c1ccc(Cl)cc1 | n | x | x | x | x | n
O=C(NCc1ccccc1)C1=C[C@H](c2csc3ccccc23)C[C@H](OCCCCO)O1 | u | u | n | n | u | 7.3µM
Cc1ccc(S(=O)(=O)NC(=O)C2(C)CCN2C(=O)c2cccc(F)c2)cc1 (stereo unspecified) | n | x | n | n | x | n
CC/C(=C\c1oc2cc3ccccc3cc2[n+]1CC)Nc1ccccc1 | n | 23.1µM | n | u | 18.4µM | 20.6µM
CCC(CO)Oc1cc(NCc2ccccc2)c2ncn(C(C)C)c2c1 (stereo unspecified) | n | n | n | n | n | n
Cc1ccc2nc(SCn3nnc4ccccc4c3=O)[nH]c2c1 | n | u | n | n | n | 23.1µM
COc1ccc2c(c1)O[C@@H](c1ccc3c(c1)OCO3)[C@H](OC(=O)Nc1cc(OC)c(OC)c(OC)c1)C2=O | x | 3.7µM | x | x | 16µM | x
CN1/C(=C\C(=O)c2cccnc2)Sc2ccccc21 | n | n | n | n | 7.31µM | u
Cc1ccccc1N1C(=O)c2cccc3c(N(C)CCO)ccc(c23)C1=O | n | n | n | n | u | 18.4µM
COc1ccc(CNC(=O)c2ccc3c(c2)CCN3S(=O)(=O)c2ccc(Cl)cc2)cc1 | n | x | x | x | x | n
C/C(=N\NC(=O)c1c(Cl)c(C)nn1C)c1ccc(NC(=O)C2CCC2)cc1 | 1µM | u | 1.6µM | 0.82µM | 1.8µM | 3.3µM
COCCNC(=S)N/N=C(\C)c1ccc(OC)cc1 | n | n | n | n | n | n
COCC(=O)Nc1ccc2c(c1)[C@@H]1C[C@H](CC(=O)OC)O[C@H](CO)[C@@H]1O2 | n | x | n | n | x | n
CC(=O)Nc1ccc(NS(=O)(=O)c2cccc3nonc23)cc1 | n | n | n | n | n | u
Cc1c(C(=O)NCc2ccc(Cl)cc2)sc2nc3n(c(=O)c12)CCCCC3 | n | x | x | x | x | u
COc1ccc(-c2cc3c(nn2)-c2ccccc2C3=O)cc1 | u | n | n | n | n | 7.3µM
COc1ccc(C(=O)Nc2ccc3[nH]c(-c4cccc(OC)c4)cc(=O)c3c2)cc1 | 0.73µM | 0.58µM | u | u | 0.65µM | n
COC(=O)C[C@H](NC(=O)Cn1cc(C)c(=O)[nH]c1=O)C(=O)OC | u | n | n | n | n | n
Cc1cccc(Oc2cc([N+](=O)[O-])cc3c2C(=O)Nc2ccccc2O3)c1 | u | u | n | n | n | 2.6µM
CCC(C(=O)OCc1cc(=O)n2nc(CCOC)sc2n1)c1ccccc1 (stereo unspecified) | n | x | x | x | x | n
CC(=NNC(=S)N1CCCCC1)c1cccc(C)n1 | 0.23µM | u | n | u | u | u
COc1ccc(-c2csc(-c3c(N)c(C(=O)c4ccccc4)n4ccccc34)n2)cc1OC | n | x | x | x | x | n
